Experimental data taken from PubChem BioAssay (Tox21).
Inconclusive results are not listed. Calls of active or inactive are those of the source. Unless noted, calls follow the shape of the dose curve; as a rule, active = well fitted curve in the direction sought with a large enough effect in the repeat runs; inconclusive = weak or mixed curves; inactive = no such curve, though single readings can be large; an effect the other way counts as inactive or inconclusive.

Key:
[1] = qHTS assay to identify small molecule antagonists of the glucocorticoid receptor (GR) signaling pathway - cell viability counter screen (AID 720693); also: nearly all actives have a fitted effect of over 55% in size
[2] = qHTS assay for identifying genotoxic compounds that show differential cytotoxicity against isogenic chicken DT40 cell lines with known DNA damage response pathways - wild type cell line (AID 743012); also: nearly all actives have a fitted effect of over 60% in size
Outline: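 Viability of DNA repair-proficient chicken DT40 cells was assessed by CellTiter-Glo luminescence following 40 h compound exposure at 37 C/5% CO2.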

[3] = qHTS assay for identifying genotoxic compounds that show differential cytotoxicity against isogenic chicken DT40 cell lines with known DNA damage response pathways - Rev3 mutant cell line (AID 743014); also: nearly all actives have a fitted effect of over 55% in size
[4] = qHTS assay for identifying genotoxic compounds that show differential cytotoxicity against isogenic chicken DT40 cell lines with known DNA damage response pathways - Rad54/Ku70 mutant cell line (AID 743015); also: nearly all actives have a fitted effect of over 60% in size
[5] = qHTS assay to identify small molecule antagonists of the androgen receptor (AR) signaling pathway - cell viability counter screen (AID 743033; also: nearly all actives have a fitted effect of over 45% in size)
[6] = target: Androgen receptor (Homo sapiens) (UniProt P10275); test: qHTS assay to identify small molecule agonists of the androgen receptor (AR) signaling pathway (AID 743036; active = well fitted activation curve with a large enough effect in the signal ratio in the repeat runs, with a control signal flat, not every such curve was filed as active; the % refers to the signal ratio)
Outline: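 Reporter line: GeneBLAzer AR-UAS-bla-GripTite (HEK293). Steps: plate cells, 4 h rest, add compounds, 16 h at 37C, add LiveBLAzer B/G substrate, 2 h at RT, read fluorescence.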

[7] = target: Androgen receptor (Homo sapiens) (UniProt P10275); test: qHTS assay to identify small molecule agonists of the androgen receptor (AR) signaling pathway using the MDA cell line (AID 743040; also: nearly all actives have a fitted effect of over 20% in size; also: potency is read from the fitted curve at half-maximal effect)
Outline: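 Cell-based luciferase reporter: MDA-kb2, MMTV promoter (AR + GR response elements). 16 h compound exposure at 37C; ONE-Glo, 30 min RT, luminescence.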

[8] = qHTS assay to identify small molecule antagonists of the androgen receptor (AR) signaling pathway using the MDA cell line - cell viability counter screen (AID 743041; also: nearly all actives have a fitted effect of over 45% in size)
Outline: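 In this qHTS counter assay, fluorescence intensity after CellTiter-Fluor addition indicated viability of MDA-kb2 AR-luc cells given compounds and R1881 for 16 h at 37C.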

[9] = target: Androgen receptor (Homo sapiens) (UniProt P10275); test: qHTS assay to identify small molecule antagonists of the androgen receptor (AR) signaling pathway using the MDA cell line (AID 743042; also: nearly all actives have a fitted effect of over 55% in size)
Outline: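 MDA-kb2 cells (human breast carcinoma, stably carrying an MMTV-luciferase reporter responsive to AR and GR) were plated at 3,000 cells/well and preincubated 5 hr at 37C, then given compound plus R1881 agonist for 16 h. ONE-Glo luminescence was read.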

[10] = target: Androgen receptor (Homo sapiens) (UniProt P10275); test: qHTS assay to identify small molecule antagonists of the androgen receptor (AR) signaling pathway (AID 743035; active = well fitted inhibition curve with a large enough effect in the signal ratio in the repeat runs, not every such curve was filed as active; the % refers to the signal ratio)
Outline: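 Reporter HEK293 cells were exposed to compounds and R1881 overnight (16 h, 37C); beta-lactamase activity was then quantified by FRET fluorescence.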

Measured: Potency

Androgen receptor (Homo sapiens), sequence (P10275 whole entry, looked up): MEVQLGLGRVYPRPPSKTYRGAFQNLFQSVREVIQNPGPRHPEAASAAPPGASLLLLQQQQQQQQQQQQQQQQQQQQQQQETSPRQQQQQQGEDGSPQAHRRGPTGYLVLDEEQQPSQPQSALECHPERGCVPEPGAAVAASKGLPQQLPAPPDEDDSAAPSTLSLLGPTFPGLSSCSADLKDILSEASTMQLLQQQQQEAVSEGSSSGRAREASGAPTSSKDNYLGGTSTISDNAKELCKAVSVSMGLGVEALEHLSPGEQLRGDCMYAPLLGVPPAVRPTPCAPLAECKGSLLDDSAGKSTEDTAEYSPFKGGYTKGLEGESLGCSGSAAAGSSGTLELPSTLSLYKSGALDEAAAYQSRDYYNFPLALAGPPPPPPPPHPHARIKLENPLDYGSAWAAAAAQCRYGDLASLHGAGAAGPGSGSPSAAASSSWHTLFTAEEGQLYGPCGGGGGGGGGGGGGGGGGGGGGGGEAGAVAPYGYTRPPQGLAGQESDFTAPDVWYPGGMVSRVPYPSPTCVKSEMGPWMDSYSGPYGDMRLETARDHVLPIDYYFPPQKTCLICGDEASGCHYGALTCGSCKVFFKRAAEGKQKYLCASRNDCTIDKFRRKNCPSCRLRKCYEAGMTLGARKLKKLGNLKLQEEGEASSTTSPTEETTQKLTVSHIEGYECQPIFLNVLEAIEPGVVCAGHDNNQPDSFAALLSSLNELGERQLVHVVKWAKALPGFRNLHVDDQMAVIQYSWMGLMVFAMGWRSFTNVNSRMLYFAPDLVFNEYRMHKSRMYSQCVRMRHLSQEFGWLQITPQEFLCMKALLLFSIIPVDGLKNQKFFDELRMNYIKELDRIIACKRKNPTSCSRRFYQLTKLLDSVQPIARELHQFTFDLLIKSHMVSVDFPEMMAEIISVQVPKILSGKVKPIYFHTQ

CC(C)=CCC[C@@](C)(O)[C@H]1CC=C(C)CC1
inactive: [1] | [2] | [3] | [4] | [5]

OC[C@H]1O[C@@H](O[C@@H]2[C@@H](CO)O[C@](O)(CO)[C@H]2O)[C@H](O)[C@@H](O)[C@H]1O
inactive: [1] | [2] | [3] | [4] | [5] | [6] | [7] | [8] | [9]

O=C(CN1CCNCC1)NC1CCCCC1
inactive: [1] | [2] | [3] | [4] | [5] | [8]

CCO
inactive: [1] | [2] | [3] | [4] | [5] | [10] | [7] | [8] | [9]

CCCC(=O)OC/C=C(\C)CCC=C(C)C
inactive: [1] | [2] | [3] | [4] | [5] | [8]

CC(O)CC(C)O (centres undefined)
inactive: [1] | [2] | [3] | [4] | [5] | [8]

O=C1CCCCO1
inactive: [1] | [2] | [3] | [4] | [5] | [8]

CC1(C)Oc2ccc(C#N)cc2[C@@H](N2CCCC2=O)[C@@H]1O
inactive: [1] | [2] | [3] | [4] | [5] | [8]

O=C(CCCCC(=O)Nc1c(I)cc(I)c(C(=O)O)c1I)Nc1c(I)cc(I)c(C(=O)O)c1I
inactive: [1] | [2] | [3] | [4] | [5] | [8]

CCCCCCCCCCCCCCCCCCOCCO
inactive: [1] | [2] | [3] | [4] | [5] | [8]

C/C(CC(C)C)=N\O
inactive: [1] | [2] | [3] | [4] | [5] | [8]

O=C(O)CSCC(=O)NC1CCSC1=O (centres undefined)
inactive: [1] | [2] | [3] | [4] | [5] | [6] | [7] | [8] | [9]

N[C@@H](CSCCCO)C(=O)O
inactive: [1] | [2] | [3] | [4] | [5] | [10] | [6] | [8] | [9]
active: [7] 33.5 µM

CCCCC1CCC(O)CC1 (centres undefined)
inactive: [1] | [2] | [3] | [4] | [5] | [10] | [6] | [7] | [8] | [9]

CC(C)OC(=O)OCOP(=O)(CO[C@H](C)Cn1cnc2c(N)ncnc21)OCOC(=O)OC(C)C
inactive: [1] | [2] | [3] | [4] | [5] | [8]

CCC/C=C(\C=O)CC
inactive: [1] | [2] | [3] | [4] | [5] | [8]

Cc1ccc(C(=O)O)cc1[N+](=O)[O-]
inactive: [1] | [2] | [3] | [4] | [5] | [10] | [7] | [8] | [9]

OCC1CCC(CO)CC1 (centres undefined)
inactive: [1] | [2] | [3] | [4] | [5] | [10] | [6] | [7] | [8] | [9]

CC(C)[C@H]1CC[C@H](C)C[C@@H]1O
inactive: [1] | [2] | [3] | [4] | [5] | [10] | [6] | [7] | [8] | [9]

C=C(C)C1CC=C(C)C(=O)C1 (centres undefined)
inactive: [1] | [2] | [3] | [4] | [5] | [8]

CCCCCCCCCOC(=O)c1ccccc1C(=O)OCCCCCCCCC
inactive: [1] | [2] | [3] | [4] | [5] | [6] | [7] | [8] | [9]

CN(C)CCCO[C@@H]1[C@H]2OC(C)(C)O[C@H]2O[C@@H]1C(O)CO (some centres undefined)
inactive: [1] | [2] | [3] | [4] | [5] | [8]

CC1=C(C(=O)O)N2C(=O)[C@@H](NC(=O)[C@H](N)C3=CCC=CC3)[C@H]2SC1
inactive: [1] | [2] | [3] | [4] | [5] | [8]

CCNC(=O)NCc1cccc(Cl)c1
inactive: [1] | [2] | [3] | [4] | [5] | [8]

C/C=C(\C)C(C)=O
inactive: [1] | [2] | [3] | [4] | [5] | [10] | [6] | [7] | [8] | [9]
